Laboratory results from PubChem BioAssay AID2524 (Sanford-Burnham Center for Chemical Genomics, 2010).
Screen size: about 330,000 compounds; about 540 (0.16%) were called active.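 How the source made its calls: active means activation factor of the enzyme at least 2-fold when tested at 20 µM; inactive means the rest.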 This excerpt belongs to a sample that is enriched for actives.

The compounds below were run against Intestinal-type alkaline phosphatase (Homo sapiens) (UniProt P09923) (assay: human IAP activators, primary screen, biochemical, luminescence, uHTS (AID 2524)). Details: purified human IAP, CDP-Star luminescence, 30 min; at 10 µM; stronger effect = higher value; 1 = vehicle-only enzyme, 0 = enzyme-free background.
Sequence of Intestinal-type alkaline phosphatase (Homo sapiens) (P09923 whole entry, looked up): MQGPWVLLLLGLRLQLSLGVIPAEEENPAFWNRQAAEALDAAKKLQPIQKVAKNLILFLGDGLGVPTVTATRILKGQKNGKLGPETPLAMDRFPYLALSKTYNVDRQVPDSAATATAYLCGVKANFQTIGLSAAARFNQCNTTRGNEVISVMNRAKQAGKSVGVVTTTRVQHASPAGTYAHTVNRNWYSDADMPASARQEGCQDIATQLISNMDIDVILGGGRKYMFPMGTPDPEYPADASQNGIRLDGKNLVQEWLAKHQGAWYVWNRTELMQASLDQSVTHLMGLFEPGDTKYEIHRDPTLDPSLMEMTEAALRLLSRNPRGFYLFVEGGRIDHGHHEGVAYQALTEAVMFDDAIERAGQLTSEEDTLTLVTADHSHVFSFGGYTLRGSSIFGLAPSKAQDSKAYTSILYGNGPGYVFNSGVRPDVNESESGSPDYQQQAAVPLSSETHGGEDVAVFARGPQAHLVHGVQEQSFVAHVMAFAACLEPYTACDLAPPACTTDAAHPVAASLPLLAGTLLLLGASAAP

**Q.** How did the activation factor turn out when `Cc1cc(C)c2c(-n3cccc3)c(NC(=O)OCc3ccccc3)sc2n1` was run?
**A.** 1.11 (inactive)

**Q.** With `CC(=O)NCCc1ccc(S(=O)(=O)Nc2ccc(C)c(S(=O)(=O)N3CCOCC3)c2)cc1` as the compound, how does the activation factor read?
**A.** 0.976 (inactive)

**Q.** With `CCC(C(=O)OCC(=O)Nc1ccc(C(=O)Nc2ccc(OC)cc2)cc1)c1ccccc1` (stereo not given) as the compound, how does the activation factor read?
**A.** 1.08 (inactive)

**Q.** Which activation factor does the source give for `OC(c1nc2ccc(F)cc2[nH]1)C(O)c1nc2ccc(F)cc2[nH]1` (stereo not given) here?
**A.** 3.62 (active)

**Q.** For `Cc1ccccc1NC(=O)Cn1cc(C(=O)C2CC2)c2ccccc21`, which activation factor is on record?
**A.** 1.02 (inactive)

**Q.** With `CCCCN(CCCC)CCNC(=O)CN1C(=O)COc2ccc(S(=O)(=O)N3CCOCC3)cc21` as the compound, how does the activation factor read?
**A.** 0.976 (inactive)

**Q.** For `COc1cc(NS(=O)(=O)c2ccc(N/C=C(\C=O)c3nc4cc(Cl)ccc4o3)cc2)nc(OC)n1`, which activation factor is on record?
**A.** 1.26 (inactive)

**Q.** With `COc1cccc(/C=N/NC(=O)c2[nH]nc3c2CCc2ccccc2-3)c1O` as the compound, how does the activation factor read?
**A.** 2.64 (active)

**Q.** How did the activation factor turn out when `COc1cc(/C=N/NC(=O)c2cc(-c3ccccc3C)nc3ccccc23)cc(OC)c1O` was run?
**A.** 0.992 (inactive)

**Q.** `CN1CCN(CC(O)COCc2ccc3c(c2)OCO3)CC1` (stereo not given) was tested. Which activation factor did it give?
**A.** 0.998 (inactive)

**Q.** How did the activation factor turn out when `CCOC(=O)c1ccc(NC(=O)c2nc[nH]c2C(=O)NCc2ccccc2)cc1` was run?
**A.** 1.59 (inactive)

**Q.** Which activation factor does the source give for `OC(COc1ccc(CN2CCSCC2)cc1)CN1CCCCC1` (stereo not given) here?
**A.** 1.12 (inactive)

**Q.** Which activation factor does the source give for `CN(c1ccccc1)S(=O)(=O)c1cccc(NC(=O)Cc2ccc(Cl)cc2)c1` here?
**A.** 1.01 (inactive)

**Q.** `COc1ccc(NS(=O)(=O)c2ccc(Oc3c(C#N)cccc3C#N)cc2)cc1` was tested. Which activation factor did it give?
**A.** 1.1 (inactive)

**Q.** For `O=S(=O)(c1ccc(F)cc1)N1CC=C(c2ccccc2)CC1`, which activation factor is on record?
**A.** 1.01 (inactive)

**Q.** For `CCN(CC(=O)Nc1c(F)cccc1F)C(=O)C1CCC1`, which activation factor is on record?
**A.** 1.05 (inactive)

**Q.** For `CN(C)C(=O)c1ccc(NC(=O)c2ccccc2-c2ccccc2)cc1`, which activation factor is on record?
**A.** 1.16 (inactive)

**Q.** Which activation factor does the source give for `CC(NCC(=O)Nc1cc(Cl)cc(Cl)c1)c1ccccc1` (stereo not given) here?
**A.** 1.03 (inactive)

**Q.** `COC(C[C@@H](O)[C@H](C)[C@H](O)COCc1ccccc1)OC` was tested. Which activation factor did it give?
**A.** 0.977 (inactive)

**Q.** For `COCCNS(=O)(=O)c1cc(Br)ccc1OC`, which activation factor is on record?
**A.** 0.874 (inactive)

**Q.** For `O=C(OCC1O[C@@H](OC(=O)c2cc(O)c(O)c(O)c2)[C@@H](OC(=O)c2cc(O)c(O)c(O)c2)[C@@H](OC(=O)c2cc(O)c(O)c(O)c2)[C@@H]1OC(=O)c1cc(O)c(O)c(O)c1)c1cc(O)c(O)c(O)c1` (stereo not given in full), which activation factor is on record?
**A.** 3.98 (active)

**Q.** For `Cc1ccc(OCC(=O)NNC(=S)NCc2ccccc2)cc1`, which activation factor is on record?
**A.** 1.08 (inactive)

**Q.** How did the activation factor turn out when `Cc1cccc(NC(=O)CSc2nnc(CCCCCNC(=O)OC(C)(C)C)o2)c1C` was run?
**A.** 0.854 (inactive)

**Q.** How did the activation factor turn out when `O=C(O)CSCc1ccc(C(=O)O)o1` was run?
**A.** 0.943 (inactive)

**Q.** With `COc1ccc(CC(=O)N2N=C(C)CC2(O)C(F)(F)F)cc1` (stereo not given) as the compound, how does the activation factor read?
**A.** 1.06 (inactive)

**Q.** With `COc1ccccc1C(=O)NCC(=O)NCCSc1ccc(Br)cc1` as the compound, how does the activation factor read?
**A.** 1.02 (inactive)

**Q.** For `Cc1ccc(S(=O)(=O)N/N=C(\c2ccccc2)C2CC2)cc1`, which activation factor is on record?
**A.** 1.3 (inactive)

**Q.** `CC(C)CC(N=C1NC(C)(C)Cc2ccccc21)C(=O)O` (stereo not given) was tested. Which activation factor did it give?
**A.** 0.9 (inactive)

**Q.** How did the activation factor turn out when `CCCCCc1c(C)nc(N2CCN(Cc3ccc4c(c3)OCO4)CC2)[nH]c1=O` was run?
**A.** 0.962 (inactive)

**Q.** `Cc1cc(=O)n2nc(N3CCCC(C(=O)NCc4cccc(Cl)c4)C3)sc2n1` (stereo not given) was tested. Which activation factor did it give?
**A.** 1.28 (inactive)

**Q.** Which activation factor does the source give for `Cc1cnc(C(=O)OCC(=O)Nc2ccc(Cl)cc2Cl)cn1` here?
**A.** 1.07 (inactive)

**Q.** How did the activation factor turn out when `Cn1c(=O)c2c(nc(N/N=C/c3cccs3)n2Cc2ccc(Br)cc2)n(C)c1=O` was run?
**A.** 2.42 (active)

**Q.** With `COc1ccc(CCC(C)N2CCc3ccccc3C2)cc1` (stereo not given) as the compound, how does the activation factor read?
**A.** 0.983 (inactive)

**Q.** How did the activation factor turn out when `CC(C)CCn1c(=O)c2c(nc3n2CCCN3Cc2ccccc2)n(C)c1=O` was run?
**A.** 0.846 (inactive)

**Q.** For `COc1cccc(NC(=O)CN(C)C(=O)c2ccccc2CCc2ccccc2)c1`, which activation factor is on record?
**A.** 1.1 (inactive)

**Q.** How did the activation factor turn out when `Cc1ccc(OCC(=O)NCCCNC(=O)c2cccnc2)cc1C` was run?
**A.** 1.06 (inactive)

**Q.** For `Cc1cccc(NS(=O)(=O)c2cccc(C(=O)NNC(=O)c3ccccc3O)c2)c1`, which activation factor is on record?
**A.** 2.18 (active)

**Q.** Which activation factor does the source give for `Cn1cnnc1SCC(=O)NNC(=O)COc1ccc(Br)cc1` here?
**A.** 1.79 (inactive)

**Q.** For `COc1ccccc1N(C)S(=O)(=O)c1ccc(C(=O)N2CCC(C(N)=O)CC2)cc1`, which activation factor is on record?
**A.** 0.887 (inactive)

**Q.** `CC1CC(C)(C)n2c(O)c(N=NC(N)=S)c3cccc1c32` (stereo not given) was tested. Which activation factor did it give?
**A.** 0.927 (inactive)

**Q.** With `COc1ccc(C2CC(c3ccccc3)=NN2C(=O)CSc2nccc(=O)[nH]2)cc1` (stereo not given) as the compound, how does the activation factor read?
**A.** 0.925 (inactive)

**Q.** For `COCCN(C(=S)Nc1ccccc1OC)C1CCN(C(C)C)CC1`, which activation factor is on record?
**A.** 1.12 (inactive)

**Q.** How did the activation factor turn out when `COC(=O)[C@]1(CC(C)C)N[C@H](c2ccc(SC3CCCCC3)cc2)[C@@H]2C(=O)N(C)C(=O)[C@@H]21` was run?
**A.** 0.874 (inactive)

**Q.** With `Cc1ccc(C(=O)COC(=O)CCCC(=O)NC2CCCCC2)cc1[N+](=O)[O-]` as the compound, how does the activation factor read?
**A.** 0.908 (inactive)

**Q.** `CC(C)CN(CC(C)C)CC(O)CN(c1ccccc1)S(=O)(=O)c1ccccc1[N+](=O)[O-]` (stereo not given) was tested. Which activation factor did it give?
**A.** 0.882 (inactive)

**Q.** For `Cc1ccc(CNC(=O)c2ccccc2CCc2ccccc2)cc1`, which activation factor is on record?
**A.** 0.921 (inactive)

**Q.** Which activation factor does the source give for `CCCN(CCC)CC(O)COc1ccccc1C(=O)Nc1ccccc1` (stereo not given) here?
**A.** 0.915 (inactive)

**Q.** `O=C(Nc1cccc(-c2cccc(Cl)c2)c1)C1CCN(C2CCC2)CC1` was tested. Which activation factor did it give?
**A.** 4.26 (active)

**Q.** Which activation factor does the source give for `CN(C)NC(=O)c1csnc1-c1c(Cl)cccc1Cl` here?
**A.** 1.14 (inactive)

**Q.** For `O=C(CSCc1ccccc1Cl)NNC(=O)c1ccccc1`, which activation factor is on record?
**A.** 1.25 (inactive)

**Q.** `CN=C(Nc1cccc(S(=O)(=O)N2CCOCC2)c1)c1ccccc1` was tested. Which activation factor did it give?
**A.** 0.956 (inactive)

**Q.** For `O=C(Nc1ccccc1C(F)(F)F)N1CCCC1c1cccnc1` (stereo not given), which activation factor is on record?
**A.** 0.942 (inactive)

**Q.** How did the activation factor turn out when `Nc1ncnc2c1ncn2[C@@H]1O[C@H](CNCc2cccn2-c2nccs2)[C@@H](O)[C@H]1O` was run?
**A.** 0.901 (inactive)

**Q.** For `Cn1c(N)c(C(=O)COC(=O)C23CC4CC(CC(C4)C2)C3)c(=O)n(C)c1=O`, which activation factor is on record?
**A.** 0.895 (inactive)

**Q.** Which activation factor does the source give for `CC(C)CC(=O)Nc1nnc(S(=O)(=O)N(C)c2ccc(Cl)cc2)s1` here?
**A.** 0.968 (inactive)
